The results in this text go back to PubChem BioAssay (NCATS).

A short description of assay [1]: qHTS for Inhibitors of the Functional Ribonucleoprotein Complex (vRNP) of Lassa (LASV) Arenavirus: Viability assay - alamar blue signal for LASV Primary Screen (AID 1347083; calls by dose curve; tested in HEK293 reporter line; further: nearly all actives have a fitted effect of over 80% in size). Background: Quantitative high-throughput screening tests each substance at several concentrations.
Assay [2] addresses Nucleoprotein (Lymphocytic choriomeningitis virus (strain Armstrong)) (UniProt P09992). Put plainly: qHTS for Inhibitors of the Functional Ribonucleoprotein Complex (vRNP) of Lymphocytic Choriomeningitis Arenaviruses (LCMV): LCMV Primary Screen - GLuc reporter signal (AID 1347086; calls by dose curve; further: nearly all actives have a fitted effect of over 70% in size).
Assay [3] in a line: qHTS of pediatric cancer cell lines to identify multiple opportunities for drug repurposing: Primary screen for TC32 cells (AID 1347089). Further: nearly all actives have a fitted effect of over 60% in size. In a few lines:
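qHTS, TC32, 48 h drug treatment, CellTiter-Glo luminescence as a proxy for metabolically active cells; primary top concentration 46 µM (MIPE 11-pt, NPC 8-pt); confirmatory 11-pt.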

A short description of assay [4]: qHTS of pediatric cancer cell lines to identify multiple opportunities for drug repurposing: Primary screen for DAOY cells (AID 1347090). Further: nearly all actives have a fitted effect of over 55% in size. In a few lines: (§1)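 Eight- or eleven-point concentration series, 48 h treatment at 37 degrees C in growth media; readout CellTiter-Glo luminescence. Potency and efficacy were taken from the concentration-response curves.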
Assay [5] can be described thus: qHTS of pediatric cancer cell lines to identify multiple opportunities for drug repurposing: Primary screen for A673 cells (AID 1347092). Further: nearly all actives have a fitted effect of over 45% in size. In a few lines:
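Luminescence from CellTiter-Glo, taken after 15 min at room temperature, served as the proxy for metabolically active cells following 48 h treatment. Both potency and efficacy were taken from curves fitted to the titration data.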

Assay [6] can be described thus: qHTS of pediatric cancer cell lines to identify multiple opportunities for drug repurposing: Primary screen for SK-N-MC cells (AID 1347093). Put shortly: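 Metabolically active cells were quantified by ATP-dependent luminescence (CellTiter-Glo, 15 min at room temperature) following 48 h treatment. Cells had been plated at 500-1,000 per well and settled for 5 h beforehand.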

The nature of assay [7]: qHTS of pediatric cancer cell lines to identify multiple opportunities for drug repurposing: Primary screen for BT-37 cells (AID 1347094). Put shortly:
(§2)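 Cells seeded at 500-1,000 cells/well in growth media, rested 5 hours at 37 degrees C, 5% CO2, then dosed; MIPE compounds at 11-point (from 0.78 nM) and NPC at 8-point (from 0.59 nM) final concentrations. Viability by CellTiter-Glo luminescence after 48 hours.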

The nature of assay [8]: qHTS of pediatric cancer cell lines to identify multiple opportunities for drug repurposing: Primary screen for Saos-2 cells (AID 1347097). Further: nearly all actives have a fitted effect of over 40% in size. Put shortly:
as §2

Assay [9] in a line: qHTS of pediatric cancer cell lines to identify multiple opportunities for drug repurposing: Primary screen for NB1643 cells (AID 1347099). Further: nearly all actives have a fitted effect of over 50% in size. Put shortly: as §2
The nature of assay [10]: qHTS of pediatric cancer cell lines to identify multiple opportunities for drug repurposing: Primary screen for LAN-5 cells (AID 1347100). Put shortly:
(§3)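 Cells (500-1,000/well) in growth media were settled 5 h at 37 degrees C, then given compounds for 48 h. Viability was read as CellTiter-Glo luminescence. Primary runs used MIPE at 11 points (0.78 nM-46 µM) and NPC at 8 points (0.59 nM-46 µM); follow-ups used 11 points.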

Assay [11] in a line: qHTS of pediatric cancer cell lines to identify multiple opportunities for drug repurposing: Primary screen for BT-12 cells (AID 1347101). Further: nearly all actives have a fitted effect of over 25% in size. Put shortly:
(§4)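 Cells (500-1,000/well) rested 5 h, then received compounds for 48 h; metabolically active cells were measured by CellTiter-Glo luminescence. Final concentrations spanned up to 46 µM (MIPE, 11-point) or 0.59 nM-46 µM (NPC, 8-point) in primary screens, 11-point in follow-ups.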

Assay [12] in a line: qHTS of pediatric cancer cell lines to identify multiple opportunities for drug repurposing: Primary screen for Rh18 cells (AID 1347102). Further: nearly all actives have a fitted effect of over 65% in size. In a few lines:
as §3

Assay [13] in a line: qHTS for Inhibitors of the Functional Ribonucleoprotein Complex (vRNP) of Lymphocytic Choriomeningitis Arenaviruses (LCMV): Viability assay - alamar blue signal for LCMV Primary Screen (AID 1347085; calls by dose curve; tested in HEK293 reporter line; further: nearly all actives have a fitted effect of over 80% in size).
Assay [14] is described as follows: qHTS of pediatric cancer cell lines to identify multiple opportunities for drug repurposing: Primary screen for SJ-GBM2 cells (AID 1347091). Put shortly: as §1
Assay [15] is described as follows: qHTS of pediatric cancer cell lines to identify multiple opportunities for drug repurposing: Primary screen for NB-EBc1 cells (AID 1347095). Put shortly:
as §2

The nature of assay [16]: qHTS of pediatric cancer cell lines to identify multiple opportunities for drug repurposing: Primary screen for U-2 OS cells (AID 1347096). Further: nearly all actives have a fitted effect of over 50% in size. Put shortly: as §3
The nature of assay [17]: qHTS of pediatric cancer cell lines to identify multiple opportunities for drug repurposing: Primary screen for SK-N-SH cells (AID 1347098). Further: nearly all actives have a fitted effect of over 65% in size. In a few lines: as §4
Assay [18] can be described thus: qHTS of pediatric cancer cell lines to identify multiple opportunities for drug repurposing: Primary screen for OHS-50 cells (AID 1347103). Further: nearly all actives have a fitted effect of over 40% in size. In a few lines:
as §4

Inconclusive results are not listed. Calls of active or inactive are those of the source. Unless noted, the call rests on the fitted dose curve; in most records, active means well fitted curve in the direction sought with a large enough effect; inconclusive means small, poorly fitted or top-dose-only effect, or another doubt; inactive means no such curve, though single readings can be large; an effect the other way counts as inactive or inconclusive.
Potency means the concentration at half of the fitted maximal effect.

Sequence of Nucleoprotein (Lymphocytic choriomeningitis virus (strain Armstrong)) (P09992 whole entry, looked up): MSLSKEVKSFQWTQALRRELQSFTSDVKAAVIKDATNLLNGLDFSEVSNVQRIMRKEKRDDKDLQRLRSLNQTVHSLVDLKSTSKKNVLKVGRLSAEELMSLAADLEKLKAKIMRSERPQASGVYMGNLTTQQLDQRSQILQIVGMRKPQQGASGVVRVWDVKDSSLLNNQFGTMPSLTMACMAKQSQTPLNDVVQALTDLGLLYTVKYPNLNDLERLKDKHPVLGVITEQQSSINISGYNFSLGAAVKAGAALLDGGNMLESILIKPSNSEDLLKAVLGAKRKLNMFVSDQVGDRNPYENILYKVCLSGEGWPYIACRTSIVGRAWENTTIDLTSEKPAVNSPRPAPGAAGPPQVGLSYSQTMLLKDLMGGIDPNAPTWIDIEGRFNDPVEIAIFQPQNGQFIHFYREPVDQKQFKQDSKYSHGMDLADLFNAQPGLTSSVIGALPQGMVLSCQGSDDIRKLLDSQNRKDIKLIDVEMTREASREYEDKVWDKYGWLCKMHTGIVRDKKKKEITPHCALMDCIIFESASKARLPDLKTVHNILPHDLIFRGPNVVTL

As to `NC(=O)c1ccc(-c2nc(-c3ccc4c(c3)OCCO4)c(-c3ccccn3)[nH]2)cc1`, in assay [1], the Potency was 21700 nM (active). In addition, in assay [2], the Potency entry was “inactive”.
With `S=C(SSC(=S)N1CCCCC1)N1CCCCC1`, the Potency in assay [3] was 938 nM (active); in assay [4], 26.6 nM (active); in [5] it was 26.6 nM (active); in assay [6], 37.6 nM (active); in [7], 309 nM (active); in assay [8], 37.6 nM (active). Besides, the Potency was 94.4 nM (active) in [9], 168 nM (active) in [10], 38.9 nM (active) in [11] and 29.9 nM (active) in assay [12].
As for `O=C(O)c1ccc(O)c2ncc(N3CCOCC3)cc12`, the Potency in assay [13] is 48500 nM (active).
Take `O=S(=O)(F)Cc1ccccc1`: in assay [1], the Potency is 1530 nM (active). Moreover, the Potency entry in assay [2], in [3], in assay [4], in [14], in assay [15] and in [16] was “inactive” each time. For the same molecule, the Potency entry in [8], in assay [17], in assay [9], in assay [10], in assay [11] and in [12] was “inactive” in each case. For the same molecule, the Potency entry in [18] was “inactive”.
For the molecule `CC(C)(C)c1[nH]cnc1C=c1[nH]c(=O)c(=Cc2ccccc2)[nH]c1=O`, the Potency in assay [13] was 7.9 nM (active); in [2], 31.4 nM (active).
As to `C=C[C@@H]1CN2CCC1C[C@@H]2[C@@H](O)c1ccnc2ccccc12` (stereo partly specified), the Potency in assay [2] is 38500 nM (active); in assay [5] it was 18700 nM (active); in assay [6] it was 9350 nM (active); in [17] it was 30400 nM (active); in assay [9], 10500 nM (active); in assay [18] it was 30600 nM (active). For the same molecule, the Potency result in assay [3] and in [16] was “inactive” in each case.
Take `C[C@@H](Oc1cc(-n2cnc3ccc(CN4CCN(C)CC4)cc32)sc1C(N)=O)c1ccccc1C(F)(F)F`: the Potency result in assay [13] and in assay [2] was “inactive” each time.
As to `COC(=O)c1ccc2c(C(=Nc3ccc(N(C)C(=O)CN4CCN(C)CC4)cc3)c3ccccc3)c(O)[nH]c2c1`, in assay [13], the Potency is 27300 nM (active). The Potency entry in assay [2] was “inactive”.
As to `CC(C)(O)C(=O)Nc1ccc([N+](=O)[O-])c(C(F)(F)F)c1`, the Potency result in assay [3], in assay [15], in assay [8] and in [12] was “inactive” throughout. The Potency was 18700 nM (active) in [4]; 11800 nM (active) in [5]; 935 nM (active) in assay [6]; 24100 nM (active) in assay [17]; 5900 nM (active) in assay [9].
Consider `C=CCON=C(C[C@H]1O[C@@H]2O[C@]3(C)CC[C@@H]4[C@H](C)CC[C@@H]([C@H]1C)[C@@]24OO3)[C@H]1O[C@@H]2O[C@]3(C)CC[C@H]4[C@H](C)CC[C@@H]([C@@H]1C)[C@@]24OO3`, for which the Potency in assay [14] is 372 nM (active); in assay [6], 332 nM (active); in [7] it was 432 nM (active); in assay [15] it was 372 nM (active); in [9], 833 nM (active); in [10], 469 nM (active). Besides, the values for the Potency in assay [11] and in assay [18] were 344 nM (active) and 306 nM (active), respectively. For the same molecule, the Potency entry in assay [16], in [8] and in assay [17] was “inactive” throughout.
`CN(C)C(=O)c1ccc(S(=O)(=O)c2ccc(NC(=O)[C@@](C)(O)C(F)(F)F)c(Cl)c2)cc1`: in assay [13], the Potency result is “inactive”.
As to `CO[C@@H]1[C@H](N(C)C(=O)c2ccccc2)C[C@H]2O[C@]1(C)n1c3ccccc3c3c4c(c5c6ccccc6n2c5c31)C(=O)NC4`, the Potency in assay [1] is 3060 nM (active). In addition, the Potency entry in [2] was “inactive”.
For `c1ccc2c(-c3cnn4cc(-c5ccc(N6CCNCC6)cc5)cnc34)ccnc2c1`, the Potency result in assay [2] is “inactive”.
Regarding `CC=C(C)C(=O)O[C@H]1C(C)=C2[C@@H]3OC(=O)[C@@](C)(O)[C@@]3(O)[C@@H](OC(=O)CCC)C[C@](C)(OC(C)=O)[C@@H]2[C@@H]1OC(=O)CCCCCCC`, the Potency in assay [1] is 769 nM (active); in assay [4], 469 nM (active); in assay [14], 41.8 nM (active); in [5], 23.5 nM (active); in [6] it was 18.7 nM (active); in [7], 17.2 nM (active). For the same molecule, the Potency in [15] is 118 nM (active); in [16] it was 296 nM (active); in assay [17] it was 136 nM (active); in [9] it was 66.2 nM (active); in [10] it was 41.8 nM (active); in assay [11] it was 48.5 nM (active). Further, the figures for the Potency in assay [12] and in assay [18] were 13.2 nM (active) and 17.2 nM (active), respectively.
Regarding `CC1=C(O)C(=O)C=C2C1=CC=C1[C@@]2(C)CC[C@@]2(C)[C@@H]3C[C@](C)(C(=O)O)CC[C@]3(C)CC[C@]12C`, the Potency in assay [1] is 19300 nM (active); in [2], 7690 nM (active); in assay [3] it was 7390 nM (active); in assay [4] it was 935 nM (active); in assay [14], 935 nM (active); in assay [5], 1180 nM (active). For the same molecule, the Potency in assay [6] is 833 nM (active); in assay [7], 4850 nM (active); in [15], 743 nM (active); in [17], 3040 nM (active); in [9], 1660 nM (active); in assay [10], 1870 nM (active). The figures for the Potency in assay [11], in assay [12] and in assay [18] were 2730 nM (active), 1870 nM (active) and 2430 nM (active), respectively.
`CC(=O)[O][Hg][c]1ccccc1`: the Potency is 1870 nM (active) in assay [3]; 1680 nM (active) in assay [4]; 106 nM (active) in [5]; 531 nM (active) in [6]; 2190 nM (active) in [7]; 21100 nM (active) in assay [15]. The Potency in assay [16] was 2660 nM (active); in assay [17], 970 nM (active); in assay [9], 1190 nM (active); in assay [11], 3470 nM (active); in [12] it was 2660 nM (active); in assay [18], 4900 nM (active).
With `CCOc1cc(C=C2C(=O)N(c3ccccc3)N=C2C)cc(Cl)c1OCC(=O)OC`, the Potency in assay [13] is 7690 nM (active).
On to `CCCCCCCCCCCCCCCC[N+](C)(C)C`, for which the Potency in assay [4] was 13300 nM (active); in assay [5] it was 4220 nM (active); in assay [6] it was 5310 nM (active); in assay [7], 15500 nM (active); in [17], 17200 nM (active); in assay [10] it was 23700 nM (active). Further, the values for the Potency in [11], in assay [12] and in [18] were 7770 nM (active), 5310 nM (active) and 3890 nM (active), respectively.
